# Six1-Eya2 inh: blocks human Six1 binding to Eya2 | activity change, % (concentration not given with the values) | AlphaScreen GST-Six1/His-Eya2 binding, biochemical; stronger effect = lower value | AID 651725 | hit rate 0.56% among 360,000
# Target sequence (O00167 whole entry, looked up): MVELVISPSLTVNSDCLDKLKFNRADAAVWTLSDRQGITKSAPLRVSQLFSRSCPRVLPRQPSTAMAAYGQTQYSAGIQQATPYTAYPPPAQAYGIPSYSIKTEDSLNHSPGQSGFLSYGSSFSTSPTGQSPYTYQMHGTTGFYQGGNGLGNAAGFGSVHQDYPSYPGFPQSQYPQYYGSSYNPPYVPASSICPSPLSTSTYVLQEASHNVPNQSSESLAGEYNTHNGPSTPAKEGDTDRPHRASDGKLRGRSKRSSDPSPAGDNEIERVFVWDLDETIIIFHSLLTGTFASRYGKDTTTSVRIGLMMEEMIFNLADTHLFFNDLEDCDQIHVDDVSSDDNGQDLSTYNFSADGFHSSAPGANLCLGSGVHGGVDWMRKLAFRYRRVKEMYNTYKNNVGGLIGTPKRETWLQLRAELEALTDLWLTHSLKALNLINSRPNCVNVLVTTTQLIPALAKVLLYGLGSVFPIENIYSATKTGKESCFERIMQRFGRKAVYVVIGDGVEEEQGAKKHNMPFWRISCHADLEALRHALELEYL
# Target sequence (Q15475 whole entry, looked up): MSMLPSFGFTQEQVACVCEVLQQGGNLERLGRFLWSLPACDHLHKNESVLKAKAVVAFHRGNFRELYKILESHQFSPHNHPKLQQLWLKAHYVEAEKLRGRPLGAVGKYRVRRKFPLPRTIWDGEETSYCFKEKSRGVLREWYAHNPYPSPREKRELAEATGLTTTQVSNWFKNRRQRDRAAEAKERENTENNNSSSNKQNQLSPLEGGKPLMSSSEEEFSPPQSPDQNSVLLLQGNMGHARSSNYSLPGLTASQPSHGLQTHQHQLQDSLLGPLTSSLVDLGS
#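 GST-Six1 + His-Eya2 (5X stock: 250/500 nM); Tris pH 8.0, 300 mM NaCl, 0.05% BSA, 0.02% Tween 20; GSH donor/Ni acceptor beads; 1 h 37 °C dark; AlphaScreen readout.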
# KDM4E inh: blocks human JMJD2E demethylase activity; JMJD2E catalytic domain, FDH-coupled NADH fluorescence (FDH is formaldehyde dehydrogenase); Potency, µM (doses to about 57.1 µM), most hits filed as inhibitors; hit rate 1.6% among 230,000; AID 2147; active means well fitted inhibition curve with a large enough effect, not every such curve was filed as active; inconclusive means small, poorly fitted or top-dose-only effect, or another doubt; inactive means no such curve, though single readings can be large or run the other way; further: nearly all actives have a fitted effect of over 50% in size
# L3MBTL1 block: L3MBTL1 (human) inhibition; AID 485360; hit rate 0.66% among 230,000; Q9Y468; Potency, µM (titrated, usually from 57.1 µM), usual class: inhibitors; AlphaScreen L3MBTL1–H3K9me1 peptide binding; active means well fitted inhibition curve with a large enough effect; inconclusive means small, poorly fitted or top-dose-only effect; inactive means no such curve, though single readings can be large or run the other way; further: nearly all actives have a fitted effect of over 60% in size
#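 First, the protein-peptide complex forms for 30 min at room temperature (L3MBTL1 50 nM, biotinylated H3K9me1 peptide 75 nM). Next, compounds are pin-transferred and incubated 30 min. Finally, AlphaScreen beads are added and read after 30 min.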
# CtBP-E1A blk: CtBP/E1A binding inhibition | AID 651724 | activity change, % (no concentration beside the values) | AlphaScreen GST-E1A/His-CtBP binding, 1536-well; stronger effect = lower value | hit rate 0.49% among 340,000
#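 GST-E1A and His-tagged CtBP (125 nM each as 5X stock) were preincubated with pin-transferred compound for 2 h at 37 °C in the dark, then glutathione donor and nickel acceptor beads were added for 1 h before AlphaScreen reading.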
# A number is an active result; n = inactive; u = inconclusive; x = no result given; ! = not confirmed by another sample; [ ] = remark or other dose. The entries come from a sample that favours hits as a whole. Unless noted, no stated cut-off is given here; in the data, active means activity change below about -65%; inconclusive means mostly about -30% to -63%; inactive means weaker than that.
SMILES,Six1-Eya2 inh,KDM4E inh,L3MBTL1 block,CtBP-E1A blk
C/C(=N\NC(=O)C(C)Oc1ccc([N+](=O)[O-])cc1)c1ccccn1 (stereo not drawn),-88,u,n,-94
CC(NC=O)c1nc2ccccc2n1CCc1ccccc1 (stereo not drawn),n,x,n,x
CC(C)(C)c1ccc(C(=O)Oc2ccc3c(c2)OCC3=O)cc1,n,n,x,n
COc1cc(/C=N/NC(=O)c2nc(-c3ccccc3)n(-c3ccccc3)n2)ccc1O,u,u,n,u
CCCc1ccc(/C=C2\C(=O)c3ccccc3C(O)=C2C(=O)OCC)cc1,x,18µM,n,x
O=C(O)c1cc2c(cn1)[nH]c1ccccc12,-79,x,x,-93
CCCCNC(=O)C(c1ccc(OCC(=O)OC)c(C(=O)OC)c1)N(CCC1=CCCCC1)C(=O)CCCCCN1C(=O)NC(c2ccc(-c3ccccc3)cc2)C(C(=O)OCc2ccccc2)=C1C (stereo not drawn),x,n,x,x
Cc1c(C)c2ccc(OS(C)(=O)=O)c(C)c2oc1=O,n,u,n,n
COCCN1C(=O)N[C@@H](CCc2ccccc2)C(C(=O)OC)=C1C,x,n,x,x
O=C(O)c1ccc(NC2=C/C(=N/S(=O)(=O)c3ccccc3)c3ccccc3C2=O)cc1,u,n,x,u
CNC(=S)N/N=C/c1cc(Br)cc(Br)c1O,-90,n,2µM,-97
CCOC(=O)c1c(C)[nH]c(C(=O)OCc2ccccc2F)c1C,n,x,x,n
CC(=O)CCOC1CCCCO1 (stereo not drawn),x,n,x,x
O=C(N/N=C/c1ccccc1O)c1cc[n+]([O-])cc1,-78,x,x,-94
CCOC(=O)c1sc(N2N=C(C)/C(=C\c3ccc(OCC(=O)OC)cc3)C2=O)nc1C,n,22µM,n,n
Cc1cn([C@H]2C[C@H](O)[C@@H](CCC(=O)NCc3ccco3)O2)c(=O)[nH]c1=O,n,x,x,n
O=c1cc(-c2ccc(O)cc2)oc2cc(O)cc(O)c12,n,11µM!,x,u
Nc1ccc(C(=O)O)c(O)c1,n,7.1µM!,n,n
CCCCOc1ccc(C2C(C(=O)c3ccc(C)o3)=C(O)C(=O)N2CC2CCCO2)cc1 (stereo not drawn),n,n,n,n
O=C1c2cccc3cccc(c23)C(=O)N1CC1CCN(CC(O)COCc2ccc3c(c2)OCO3)CC1 (stereo not drawn),n,u,4µM,n
Cc1ccc(Nc2cc(C)nn2-c2nc(C)cc(C)n2)cc1,n,n,n,n
Cc1cccc2nc(-c3ccco3)c(Nc3ccccc3)n12,n,u,x,x
Nc1ccc(N2CCCCCC2)cc1,x,u,18µM,x
O=C(N/N=C/c1cc([N+](=O)[O-])ccc1O)c1cccc(N2CCCC2=O)c1,-91.2,x,x,-93.2
COC(=O)C1=C(C(=O)OC)[C@@H]2N(C)c3ccc(OC)cc3[C@@]23C[C@@H](C(=O)OC)N(S(=O)(=O)c2ccc(C#N)cc2)C3=N1,x,n[11.4 µM],x,x
SMILES,Six1-Eya2 inh,KDM4E inh,L3MBTL1 block,CtBP-E1A blk
O=C(O)c1ccc(N2C(=O)c3cccc4c(C(=O)O)ccc(c34)C2=O)cc1,n,28µM,3.5µM,n
O=C(NN=C1CCN(Cc2ccccc2)CC1)c1cc2ccccc2cc1O,n,28µM,n,n
Oc1ccc(COC2CCCC2)c2cccnc12,x,x,20µM,x
CCCOP(=O)(c1ccc(N(C)C)cc1)C(O)c1ccncc1 (stereo not drawn),n,18µM,x,n
C/C1=C2N=C(/C=C3N=C(/C(C)=C4\[N-]C(C)(C5N=C1C(C)(CCC(=O)NCC(C)OP(=O)([O-])O[C@H]1C(O)C(n6cnc7cc(C)c(C)cc76)O[C@@H]1CO)C5CC(N)=O)C(C)(CC(N)=O)C4CCC(N)=O)C(C)(CC(N)=O)C\3CCC(N)=O)C(C)(C)C/2CCC(N)=O.[CH2-]C1OC(n2cnc3c(N)ncnc32)C(O)C1O.[Co] (stereo partly drawn),x,14µM,x,x
N#Cc1ccccc1S(=O)(=O)N1CCN(c2nc(-c3cccnc3)nc3ccccc23)CC1,n,x,n,n
CSc1ccccc1OCc1cc(C(=O)NCCn2ccnc2C)no1,n,x,x,n
CCOC(=O)c1c(C)n(-c2ccc(C)cc2)c2ccc(OCC(O)CNCC3CCCO3)cc12 (stereo not drawn),n,28µM,x,n
O=c1oc2ccccc2c(O)c1Cc1cc(Cl)c2cccnc2c1O,n,5µM,n,u
O=C1C2C3C=CC(C2C(=O)N1c1nccs1)C1C(=O)N(c2nccs2)C(=O)C31 (stereo not drawn),n,n,x,n
COc1ccc2nc(/N=C/c3c(C)[nH]n(-c4ccc(C)cc4C)c3=O)sc2c1,-70,n,n,-88
Oc1ccc(/C=N/N2CCOCC2)c(O)c1O,n,25.1µM,14.1µM,n
Cc1c(NC(=S)N/N=C/c2cc([N+](=O)[O-])ccc2O)c(=O)n(-c2ccccc2)n1C,-88,8.9µM,32µM,x
Cc1ccc(Cl)cc1NC(=O)C1CC1c1ccccc1 (stereo not drawn),n,x,n,n
O=C(O)C1(O)C[C@H](O)C(O)[C@@H](O)C1 (stereo partly drawn),n,n,n,n
COc1cc(/C=C2/C(=O)CNC2=O)ccc1O,n,n,n,n
CCCS(=O)(=O)c1ncc(Cl)c(C(=O)Nc2ccc(S(=O)(=O)Nc3ncccn3)cc2)n1,-83,x,x,-77
COc1ccc(CCC(=O)NCCOc2ccccc2Cl)cc1,n,x,x,x
CC(C)c1ccc(NC(=O)CSc2n[nH]c(=O)n2C2CC2)cc1,n,x,x,n
O=C(COc1ncnc2ccccc12)NC1CCCCC1,n,x,u,n
COc1ccccc1N=Cc1c(C)[nH]n(-c2ccc(C)cc2C)c1=O,n,u,n,n
OCc1ccnc2c(O)cccc12,-89.2,u,n,-92.2
Cc1cccc(/C=N\NC(=O)c2ccc(Cl)cc2)c1O,n,16µM,n,n
Oc1cc2c(c(Cl)c1O)CCNCC2c1ccccc1 (stereo not drawn),n,13µM,x,n
O=C(N/N=C/c1cc(Br)ccc1OC(=O)c1ccc(Br)cc1)c1ccncc1,-79,x,x,-91
SMILES,Six1-Eya2 inh,KDM4E inh,L3MBTL1 block,CtBP-E1A blk
COc1cc(/C=N/NC(=O)c2cccc(N3CCCC3=O)c2)ccc1O,n,x,x,n
Cc1[nH]n(-c2ccccc2)c(=O)c1C=Nc1ccc(S(=O)(=O)N=C(N)N)cc1,n,n,x,x
COc1ccc(Cl)cc1C(=O)Nc1ccncc1,n,x,n,n
O=C1CC(c2ccco2)CC(O)=C1C=NCCO (stereo not drawn),n,n,n,n
C/C(=N/Nc1ccc(C(=O)O)cc1)c1ccc(O)c(O)c1O,u,8.9µM,14µM,n
COc1ccc(S(=O)(=O)N2CCOC23CCN(S(=O)(=O)c2ccc(F)cc2)CC3)cc1,n,x,n,n
CC(C)NC(=S)N=Nc1c(O)[nH]c2ccc([N+](=O)[O-])cc12,-68,n,u,n

# High-throughput results from PubChem BioAssay.
